Compounds with a hit are over-represented: about 2.1% of the library has one in this group of screens.
KLF5 inh = kruppel-like factor 5 inhibition; DLD-1 KLF5 promoter-luciferase reporter, luminescence; inhibition, % at 5 µM; 290,000 tested, 0.23% active; AID 1700;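 active = inhibition above a per-plate limit of that plate's mean compound inhibition plus 3 SD, cut at about 60% in these data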;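 note: 0% = DMSO wells and 100% = LY294002 at 200 µM; higher means less KLF5 promoter-driven luciferase light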
aSyn 5UTR inh = MLPCN primary screen, SNCA 5' untranslated region. 300,000 tested, 0.82% active. inhibition, % (tested at 7.5 µM). alpha-synuclein 5'UTR reporter, inhibitor activity. AID 1813; in the data active = inhibition above about 60%;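 note: H4 neuroglioblastoma cells stably carrying SNCA 5'UTR luciferase fusion; 0% = DMSO wells and 100% = positive control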
IEC-6 tox = IEC-6 cytotoxicity, counter-screen for KLF5 inhibitors; luminescence viability; inhibition, % at 5 µM; 290,000 tested, 0.78% active; AID 1825; in the data active = inhibition above about 22%;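 note: 0% = plate median of test compound wells and 100% = cytotoxic reference compound wells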
APP transl inh = APP translation inhibition | AID 1285 | SH-SY5Y APP 5'UTR-luciferase reporter, luminescence | inhibition, % at 2 µM | 190,000 tested, 0.82% active;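 active = inhibition above a set limit, derived from the sample mean plus 3 SD, cut at about 45% in these data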
BaF3 parental = parental Ba/F3 viability inhibition as JAK2V617F counter-screen. CellTiter-Glo ATP luminescence. inhibition, % at 5.6 µM. 220,000 tested, 1.1% active. AID 1486;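 active = inhibition above a per-campaign cutoff, the mean inhibition of all tested compounds plus 3 SD, cut at about 27% in these data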;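 note: 0% = DMSO wells and 100% = JAK Inhibitor I control wells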
Ba/F3 V617F tox = reduce viability of Ba/F3 cells dependent on JAK2V617F. Ba/F3 EpoR-JAK2V617F viability, ATP luminescence. inhibition, % at 5.6 µM. 220,000 tested, 1.1% active;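 active = inhibition above the campaign mean plus 3 SD over all tested compounds, cut at about 24% in these data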;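 note: cytokine-independent growth of Ba/F3 cells driven by EpoR plus mutant JAK2; 0% = DMSO-treated cells and 100% = JAK inhibitor I control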
* marks the source's active call; other numbers are inactive results.

How did COc1ccc(-n2cc(CN3CCCC3)c(-c3cccc(F)c3)n2)cc1 do in these assays?
KLF5 inh: -20.9; aSyn 5UTR inh: -24.8; IEC-6 tox: 7.9; APP transl inh: -4.7; BaF3 parental: 1.0; Ba/F3 V617F tox: -1.6

How did CCN(CC)CCOC(=O)C(Cc1ccco1)Cc1cccc2ccccc12 (configuration not stated) do in these assays?
aSyn 5UTR inh: 104.1*

What do the screens show for `CCC(C)(C)c1ccc(OCCCC[n+]2cccc(C)c2C)c(C(C)(C)CC)c1`?
KLF5 inh: 40.7; aSyn 5UTR inh: 100.8*; IEC-6 tox: 21.5; BaF3 parental: 99.2*; Ba/F3 V617F tox: 98.5*

How did CCN1C(=O)c2cccc3c(Cl)ccc(c23)C1=O do in these assays?
KLF5 inh: -2.8; aSyn 5UTR inh: -8.9; IEC-6 tox: 2.9; APP transl inh: -11.0; BaF3 parental: 7.4; Ba/F3 V617F tox: 2.9

Results for O=C(Nc1ccc(N2CCN(C(=O)c3ccco3)CC2)cc1)c1ccc2c(c1)OCO2 ?
KLF5 inh: 0.3; aSyn 5UTR inh: 29.6; IEC-6 tox: 6.5; APP transl inh: 8.5; BaF3 parental: 6.5; Ba/F3 V617F tox: 4.5

Results for Cc1ccc(NS(=O)(=O)c2c(C)ccc3nsnc23)c([N+](=O)[O-])c1 ?
KLF5 inh: 3.8; aSyn 5UTR inh: 4.3; IEC-6 tox: 5.3

How did CCCCC(=O)Nc1ccc(C(=O)N2CCC(C(=O)OCC)CC2)cc1 do in these assays?
KLF5 inh: -10.7; aSyn 5UTR inh: 18.3; IEC-6 tox: 2.4; APP transl inh: 2.6; BaF3 parental: 37.9*; Ba/F3 V617F tox: -4.0

What do the screens show for `O=C(O)CCC(=O)Nc1ccc(SSc2ccc(NC(=O)CCC(=O)O)cc2)cc1`?
KLF5 inh: -63.3; aSyn 5UTR inh: -5.5; IEC-6 tox: -8.3

Results for CN1C2C=C3C(C#N)=C(N)C(C#N)(C#N)[C@@H](c4cccc(F)c4)[C@@H]3C1CC2 (some centres not stated) ?
KLF5 inh: -16.8; aSyn 5UTR inh: -2.4; IEC-6 tox: -3.1; APP transl inh: 2.1; BaF3 parental: 0.1; Ba/F3 V617F tox: -2.7

What do the screens show for `Cc1nn(C)c2ncc(C(=O)c3cc(F)ccc3O)cc12`?
KLF5 inh: -26.9; aSyn 5UTR inh: 15.4; IEC-6 tox: -4.7; APP transl inh: 51.7*; BaF3 parental: 2.8; Ba/F3 V617F tox: -2.3

What do the screens show for `O=C(Nc1cccc(C(F)(F)F)c1)Nc1ccc(N2CCCC2)c(S(=O)(=O)Nc2ccccc2Cl)c1`?
KLF5 inh: -4.3; aSyn 5UTR inh: 92.7*; IEC-6 tox: 1.8; APP transl inh: -10.9; BaF3 parental: 1.9; Ba/F3 V617F tox: -4.2

How did CCC/C=N/NC(=O)c1[nH]c2c([N+](=O)[O-])cccc2c1C do in these assays?
KLF5 inh: 6.7; aSyn 5UTR inh: 21.2; IEC-6 tox: 9.0; APP transl inh: 89.4*; BaF3 parental: 1.5; Ba/F3 V617F tox: -5.0

What do the screens show for `Cc1cc(=O)[nH]c(N/N=C/c2cccc(Br)c2)n1`?
KLF5 inh: -40.9; aSyn 5UTR inh: -24.5; IEC-6 tox: 1.6

How did Cc1cc(C(=O)COc2cccnc2[N+](=O)[O-])c(C)n1-c1ccccc1 do in these assays?
KLF5 inh: -19.0; aSyn 5UTR inh: 99.8*; IEC-6 tox: -4.2; APP transl inh: 21.4; BaF3 parental: 5.2; Ba/F3 V617F tox: 2.0

Results for CNS(=O)(=O)c1cccc(C(=O)Nc2cccc(Cl)c2)c1 ?
KLF5 inh: -56.4; aSyn 5UTR inh: -111.2; IEC-6 tox: 1.2; APP transl inh: 47.9*; BaF3 parental: 2.4; Ba/F3 V617F tox: 0.3

What do the screens show for `NC(=S)N=Nc1c(O)n(Cc2ccc(Br)cc2)c2ccccc12`?
KLF5 inh: -5.3; aSyn 5UTR inh: 64.4*; IEC-6 tox: -4.9; APP transl inh: 57.8*; BaF3 parental: 0.9; Ba/F3 V617F tox: -0.6

What do the screens show for `CCCNC(=O)c1cc2c3ccccc3n(C)c2s1`?
KLF5 inh: -5.6; aSyn 5UTR inh: -45.9; IEC-6 tox: 4.8; BaF3 parental: 7.7; Ba/F3 V617F tox: -1.1

How did Cc1cc(OCC(=O)O/N=C(\N)c2ccccc2)ccc1Br do in these assays?
KLF5 inh: -26.6; aSyn 5UTR inh: -39.3; IEC-6 tox: -3.9; APP transl inh: -10.0; BaF3 parental: 2.7; Ba/F3 V617F tox: -7.3

What do the screens show for `Cc1cccc2cc(C#N)c(SCC#N)nc12`?
KLF5 inh: -7.8; aSyn 5UTR inh: 84.9*; IEC-6 tox: 0.5; APP transl inh: -9.9; BaF3 parental: 2.6; Ba/F3 V617F tox: 0.5

How did CCOc1ccccc1N(C)C(=O)CCS(=O)(=O)c1ccc2c(c1)NC(=O)C(C)S2 (configuration not stated) do in these assays?
KLF5 inh: -79.4; aSyn 5UTR inh: -0.9; IEC-6 tox: -10.2

Assay outcomes: PubChem, several laboratories
